Measured values as given in PubChem BioAssay.
Active and inactive are the calls of the source.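 The calls were made as follows, unless noted: active = normalized viability below 100% at a tested concentration; inactive = the rest.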

How the values were obtained:
[1] = sensitizers of A549 cells to miR-34 induction, primary screen, imaging, A549 dox-inducible miR-34, nuclei and caspase counts (AID 1347080;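 active = compounds whose cell count with miR-34 switched on is under 0.7 times the count with it off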); conditions: A549 miR-34 inducible, Hoechst nuclei count, 48 h
[2] = survival rescue of mitochondrial mutant cells in low glucose, primary screen, MELAS cybrids, Rieske KO mouse fibroblasts, CellTiter-Glo (AID 1508586;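 active = mean z-score across replicates of 1.96 or higher in either the MELAS or the Rieske mutant cell line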;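 also: z relative to plate mean and SD of compound and empty wells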)
[3] = ovarian cancer cell viability with rucaparib, profiling panel, oncology-focused library, rucaparib conditional (AID 1508598); conditions: patient-derived ovarian cancer cells, CellTiter-Glo viability, 144 h, stronger effect = lower value
[4] = stronger effect = lower value, cell number ratio, induced over uninduced
[5] = measured here: relative caspase fold change +Dox/-Dox
[6] = measured here: total cells with miR-34 induction, stronger effect = lower value
[7] = measured here: total cells without miR-34 induction
[8] = MELAS cybrid survival, CellTiter-Glo 48 h, stronger effect = higher value
[9] = Rieske KO mouse fibroblast survival, CellTiter-Glo 72 h
[10] = at 0.000305 µM, OCI-C5x cells, with rucaparib 10 µM, 100% = cells with rucaparib alone
[11] = at 0.000305 µM, OCI-C5x cells, without rucaparib
[12] = at 0.000305 µM, OCI-P5x cells, with rucaparib 20 µM, 100% = cells with rucaparib alone
[13] = at 0.000305 µM, OCI-P5x cells, without rucaparib
[14] = at 0.00122 µM, OCI-C5x cells, with rucaparib 10 µM, 100% = cells with rucaparib alone
[15] = at 0.00122 µM, OCI-C5x cells, without rucaparib
[16] = at 0.00122 µM, OCI-P5x cells, with rucaparib 20 µM, 100% = cells with rucaparib alone
[17] = at 0.00122 µM, OCI-P5x cells, without rucaparib
[18] = at 0.00488 µM, OCI-C5x cells, with rucaparib 10 µM, 100% = cells with rucaparib alone
[19] = at 0.00488 µM, OCI-C5x cells, without rucaparib
[20] = at 0.00488 µM, OCI-P5x cells, with rucaparib 20 µM, 100% = cells with rucaparib alone
[21] = at 0.00488 µM, OCI-P5x cells, without rucaparib
[22] = at 0.0195 µM, OCI-C5x cells, with rucaparib 10 µM, 100% = cells with rucaparib alone
[23] = at 0.0195 µM, OCI-C5x cells, without rucaparib
[24] = at 0.0195 µM, OCI-P5x cells, with rucaparib 20 µM, 100% = cells with rucaparib alone
[25] = at 0.0195 µM, OCI-P5x cells, without rucaparib
[26] = at 0.0781 µM, OCI-C5x cells, with rucaparib 10 µM, 100% = cells with rucaparib alone
[27] = at 0.0781 µM, OCI-C5x cells, without rucaparib
[28] = at 0.0781 µM, OCI-P5x cells, with rucaparib 20 µM, 100% = cells with rucaparib alone
[29] = at 0.0781 µM, OCI-P5x cells, without rucaparib
[30] = at 0.313 µM, OCI-C5x cells, with rucaparib 10 µM, 100% = cells with rucaparib alone
[31] = at 0.313 µM, OCI-C5x cells, without rucaparib
[32] = at 0.313 µM, OCI-P5x cells, with rucaparib 20 µM, 100% = cells with rucaparib alone
[33] = at 0.313 µM, OCI-P5x cells, without rucaparib
[34] = at 1.25 µM, OCI-C5x cells, with rucaparib 10 µM, 100% = cells with rucaparib alone
[35] = at 1.25 µM, OCI-C5x cells, without rucaparib
[36] = at 1.25 µM, OCI-P5x cells, with rucaparib 20 µM, 100% = cells with rucaparib alone
[37] = at 1.25 µM, OCI-P5x cells, without rucaparib
[38] = at 5 µM, OCI-C5x cells, with rucaparib 10 µM, 100% = cells with rucaparib alone
[39] = at 5 µM, OCI-C5x cells, without rucaparib
[40] = at 5 µM, OCI-P5x cells, with rucaparib 20 µM, 100% = cells with rucaparib alone
[41] = at 5 µM, OCI-P5x cells, without rucaparib

SMILES: CC1C=CC=CC=CC=CC=CC=CC=CC(OC2OC(C)C(O)C(N)C2O)CC2O[C@@](O)(CC(O)CC(O)C(O)CCC(O)CC(O)CC(=O)OC(C)C(C)C1O)CC(O)C2C(=O)O (some centres not stated)
- fold change [1, 4]: 0.819 (inactive)
- fold change [1, 5]: 1.3
- cell count [1, 6]: 6680
- cell count [1, 7]: 8160
- z-score [2, 8]: -0.196 (inactive)
- z-score [2, 9]: 0.383

SMILES: NC(=O)CCCSc1nc(N)nc(-c2c(Cl)cc3c4c(cccc24)COC3)n1
- fold change [1, 4]: 0.945 (inactive)
- fold change [1, 5]: 0.479
- cell count [1, 6]: 2430
- cell count [1, 7]: 2570
- z-score [2, 8]: 2.88 (active)
- z-score [2, 9]: -2.67
- viability [3, 10]: 109% (inactive)
- viability [3, 11]: 95.8% (active)
- viability [3, 12]: 104% (inactive)
- viability [3, 13]: 102% (inactive)
- viability [3, 14]: 107% (inactive)
- viability [3, 15]: 101% (inactive)
- viability [3, 16]: 98% (active)
- viability [3, 17]: 96.2% (active)
- viability [3, 18]: 114% (inactive)
- viability [3, 19]: 103% (inactive)
- viability [3, 20]: 106% (inactive)
- viability [3, 21]: 98.7% (active)
- viability [3, 22]: 125% (inactive)
- viability [3, 23]: 111% (inactive)
- viability [3, 24]: 103% (inactive)
- viability [3, 25]: 94.9% (active)
- viability [3, 26]: 147% (inactive)
- viability [3, 27]: 98.7% (active)
- viability [3, 28]: 16.9% (active)
- viability [3, 29]: 38.5% (active)
- viability [3, 30]: 74.7% (active)
- viability [3, 31]: 35.4% (active)
- viability [3, 32]: 14.5% (active)
- viability [3, 33]: 8.07% (active)
- viability [3, 34]: 16% (active)
- viability [3, 35]: 7.19% (active)
- viability [3, 36]: 7.31% (active)
- viability [3, 37]: 5.49% (active)
- viability [3, 38]: 9.52% (active)
- viability [3, 39]: 6.09% (active)
- viability [3, 40]: 4.5% (active)
- viability [3, 41]: 3.17% (active)

SMILES: CC(C)NCCCn1c(Sc2cc3c(cc2I)OCO3)nc2c(N)ncnc21
- fold change [1, 4]: 1.06 (inactive)
- fold change [1, 5]: 0.435
- cell count [1, 6]: 2580
- cell count [1, 7]: 2430
- z-score [2, 8]: 3.04 (active)
- z-score [2, 9]: -0.929
- viability [3, 10]: 125% (inactive)
- viability [3, 11]: 112% (inactive)
- viability [3, 12]: 95.1% (active)
- viability [3, 13]: 94.7% (active)
- viability [3, 14]: 129% (inactive)
- viability [3, 15]: 108% (inactive)
- viability [3, 16]: 102% (inactive)
- viability [3, 17]: 94.3% (active)
- viability [3, 18]: 119% (inactive)
- viability [3, 19]: 107% (inactive)
- viability [3, 20]: 99.8% (active)
- viability [3, 21]: 98.3% (active)
- viability [3, 22]: 126% (inactive)
- viability [3, 23]: 122% (inactive)
- viability [3, 24]: 101% (inactive)
- viability [3, 25]: 97.9% (active)
- viability [3, 26]: 139% (inactive)
- viability [3, 27]: 127% (inactive)
- viability [3, 28]: 105% (inactive)
- viability [3, 29]: 107% (inactive)
- viability [3, 30]: 143% (inactive)
- viability [3, 31]: 60.7% (active)
- viability [3, 32]: 15.7% (active)
- viability [3, 33]: 9.78% (active)
- viability [3, 34]: 77.5% (active)
- viability [3, 35]: 33.9% (active)
- viability [3, 36]: 17.3% (active)
- viability [3, 37]: 8.78% (active)
- viability [3, 38]: 15.7% (active)
- viability [3, 39]: 9.3% (active)
- viability [3, 40]: 7.34% (active)
- viability [3, 41]: 6.28% (active)

SMILES: CCC[C@@H]1OC2C[C@H]3[C@@H]4CCC5=CC(=O)C=C[C@]5(C)[C@@H]4C(O)C[C@]3(C)[C@@]2(C(=O)CO)O1 (some centres not stated)
- fold change [1, 4]: 1.01 (inactive)
- fold change [1, 5]: 0.72
- cell count [1, 6]: 3350
- cell count [1, 7]: 3330
- z-score [2, 8]: -0.541 (inactive)
- z-score [2, 9]: -0.57

SMILES: Cc1cc(C)c(-c2csc(NC(=O)c3ccccc3)n2)c(C)c1
- fold change [1, 4]: 0.83 (inactive)
- fold change [1, 5]: 0.759
- cell count [1, 6]: 3610
- cell count [1, 7]: 4340
- z-score [2, 8]: -0.374 (inactive)
- z-score [2, 9]: 0.994
- viability [3, 10]: 97.8% (active)
- viability [3, 11]: 101% (inactive)
- viability [3, 12]: 104% (inactive)
- viability [3, 13]: 97.3% (active)
- viability [3, 14]: 113% (inactive)
- viability [3, 15]: 97.2% (active)
- viability [3, 16]: 101% (inactive)
- viability [3, 17]: 104% (inactive)
- viability [3, 18]: 108% (inactive)
- viability [3, 19]: 107% (inactive)
- viability [3, 20]: 103% (inactive)
- viability [3, 21]: 104% (inactive)
- viability [3, 22]: 104% (inactive)
- viability [3, 23]: 96.2% (active)
- viability [3, 24]: 103% (inactive)
- viability [3, 25]: 105% (inactive)
- viability [3, 26]: 111% (inactive)
- viability [3, 27]: 105% (inactive)
- viability [3, 28]: 105% (inactive)
- viability [3, 29]: 102% (inactive)
- viability [3, 30]: 111% (inactive)
- viability [3, 31]: 103% (inactive)
- viability [3, 32]: 104% (inactive)
- viability [3, 33]: 101% (inactive)
- viability [3, 34]: 113% (inactive)
- viability [3, 35]: 104% (inactive)
- viability [3, 36]: 103% (inactive)
- viability [3, 37]: 100% (active)
- viability [3, 38]: 99.6% (active)
- viability [3, 39]: 113% (inactive)
- viability [3, 40]: 86.6% (active)
- viability [3, 41]: 95.6% (active)

SMILES: Nc1cc(F)ccc1NC(=O)C=Cc1cnn(CC=Cc2ccccc2)c1
- fold change [1, 4]: 0.91 (inactive)
- fold change [1, 5]: 0.53
- cell count [1, 6]: 6990
- cell count [1, 7]: 7680
- z-score [2, 8]: -0.402 (inactive)
- z-score [2, 9]: -2.77

SMILES: CC(=O)OCC(=O)[C@]1(O)CC[C@H]2[C@@H]3CCC4=CC(=O)CC[C@]4(C)[C@@H]3C(=O)C[C@@]21C
- fold change [1, 4]: 0.938 (inactive)
- fold change [1, 5]: 0.685
- cell count [1, 6]: 9630
- cell count [1, 7]: 10300
- z-score [2, 8]: -0.429 (inactive)
- z-score [2, 9]: -0.073

SMILES: Cc1ccc(S(=O)(=O)n2c(N)nc3ccccc32)cc1
- fold change [1, 4]: 1.01 (inactive)
- fold change [1, 5]: 0.588
- cell count [1, 6]: 6490
- cell count [1, 7]: 6440
- z-score [2, 8]: -0.425 (inactive)
- z-score [2, 9]: -0.074

SMILES: CCCc1ccc(OCC(=O)N(Cc2nc(-c3cccnc3)no2)C(C)C)cc1
- fold change [1, 4]: 0.834 (inactive)
- fold change [1, 5]: 0.57
- cell count [1, 6]: 6670
- cell count [1, 7]: 7990
- z-score [2, 8]: -0.333 (inactive)
- z-score [2, 9]: 0.238
- viability [3, 10]: 116% (inactive)
- viability [3, 11]: 115% (inactive)
- viability [3, 12]: 98% (active)
- viability [3, 13]: 106% (inactive)
- viability [3, 14]: 125% (inactive)
- viability [3, 15]: 122% (inactive)
- viability [3, 16]: 102% (inactive)
- viability [3, 17]: 98.6% (active)
- viability [3, 18]: 129% (inactive)
- viability [3, 19]: 104% (inactive)
- viability [3, 20]: 105% (inactive)
- viability [3, 21]: 101% (inactive)
- viability [3, 22]: 118% (inactive)
- viability [3, 23]: 110% (inactive)
- viability [3, 24]: 97.5% (active)
- viability [3, 25]: 102% (inactive)
- viability [3, 26]: 134% (inactive)
- viability [3, 27]: 114% (inactive)
- viability [3, 28]: 104% (inactive)
- viability [3, 29]: 103% (inactive)
- viability [3, 30]: 120% (inactive)
- viability [3, 31]: 110% (inactive)
- viability [3, 32]: 98.3% (active)
- viability [3, 33]: 101% (inactive)
- viability [3, 34]: 115% (inactive)
- viability [3, 35]: 112% (inactive)
- viability [3, 36]: 103% (inactive)
- viability [3, 37]: 96.3% (active)
- viability [3, 38]: 99.7% (active)
- viability [3, 39]: 111% (inactive)
- viability [3, 40]: 93.2% (active)
- viability [3, 41]: 100% (inactive)
